Assay type in all cases: functional
Test [1] relates to Plasmodium falciparum. Nature of the test: GSK_TCMDC: Inhibition of Plasmodium falciparum 3D7 in whole red blood cells, using parasite LDH activity as an index of growth. Test compounds present at 2uM.
The test system of test [2] is Plasmodium falciparum. Kind of test: GSK_TCMDC: Inhibition of Plasmodium falciparum Dd2 in whole red blood cells, using parasite LDH activity as an index of growth. Test compounds present at 2uM.
Test [3] deals with HepG2. Nature of the test: GSK_TCMDC: Percent inhibition of human HepG2 cell line. Test compounds present at 10uM.

From ChEMBL document CHEMBL1157539, “Thousands of chemical starting points for antimalarial lead identification” (Nature, 2010) come the findings set out here.

Where “and” joins values, the source holds several entries; their conditions need not be identical. Identical values can stand only once.

What is called Inhibition is the drop in the measured response relative to a control, in per cent.

On to `COc1cc2c(c(OC)c1OC)C[C@H]1c3c(cc4c(c3-2)OCO4)CCN1C`, for which the figures for the Inhibition in test [1], in test [2] and in test [3] were 84%, 30% and 7%, respectively.
`N#Cc1ccc(N(CC(=O)NCCc2ccc(F)cc2)CC2CC2)c2ccccc12.O=C(O)C(F)(F)F`: the figures for the Inhibition in test [1], in test [2] and in test [3] were 91%, 23% and 28%, respectively.
For the compound `COC(=O)/C=C/c1ccc(CC(C)NCC(O)c2cccc(C(F)(F)F)c2)cc1` (configuration not stated), the Inhibition in test [1] turned out to be 97%; in test [2], 96%; in test [3], 16%.
As to `CC[C@H]1CN2CC[C@@H]1C[C@H]2[C@H](O)c1cc(-c2cccnc2)nc2ccc(OC)cc12.Cl`, the results for the Inhibition in test [1], in test [2] and in test [3] were 99%, 99% and 20%, respectively.
As to `CC(Cc1ccc(OCc2ccccc2)cc1)NCC(O)c1cccc(Cl)c1` (configuration not stated), the Inhibition was 99% in test [1], 99% in test [2] and 50% in test [3].
As to `O=[N+]([O-])c1ccc(Oc2c(Cl)cc(S(=O)(=O)N3CCC(CN4CCC(c5c[nH]c6ccccc56)CC4)CC3)cc2Cl)c(Cl)c1`, the Inhibition is 100% in test [1], 83% in test [2] and 43% in test [3].
Regarding `O=C1c2ccccc2CCC1CCN1CC=C(c2c[nH]c3ccccc23)CC1` (configuration not stated), the Inhibition in test [1] is 89%; in test [2], 83%; in test [3], 5%.
For `O=C(/C=C/c1cc([N+](=O)[O-])ccc1Cl)NC1CCC(CN2CCC(c3c[nH]c4ccccc34)CC2)CC1` (configuration not stated), the Inhibition in test [1] was 100%; in test [2] it was 94%; in test [3] it was 21%.
Turning to `S=C(NCCc1ccc(Cl)cc1)N1CCC(CN2CCC(c3c[nH]c4ccccc34)CC2)CC1`, the Inhibition is listed as 90% in test [1], 7% in test [2] and 31% in test [3].
For `CC[C@H]1CN2CC[C@@H]1C[C@H]2[C@H](O)c1cc(N2CCC(O)CC2)nc2ccc(OC)cc12`, the Inhibition is reported as 99% in test [1], 92% in test [2] and 15% in test [3].
As for `O=C1Nc2cccc3c2C1(CCCCN1CC=C(c2c[nH]c4ncccc24)CC1)CCC3` (configuration not stated), the Inhibition in test [1] is 92%; in test [2], 80%; in test [3], 11%.
With `O=C(NC1CCC(CN2CCC(c3c[nH]c4ccccc34)CC2)CC1)c1cc(-c2cccc(Cl)c2)n(-c2ccc(Cl)cc2Cl)n1` (configuration not stated), the Inhibition in test [1] is reported as 81%; in test [2], 25%; in test [3], 53%.
Regarding `COC(=O)c1ccc(CC(C)NCC(O)c2cc(Cl)c(N)c(Cl)c2)cc1` (configuration not stated), the Inhibition in test [1] amounted to 91%; in test [2], 66%; in test [3], 0%.
In the same order, the values of `NCc1ccc(-c2ccccc2CN(C(=O)Nc2ccccc2)C2CCN(Cc3ccccc3)CC2)cc1.O=C(O)C(F)(F)F` are 100%, 35% and 36%.
Take `CC[C@H]1CN2CC[C@H]1C[C@H]2[C@H](O)c1cc(N2CCCC(CO)C2)nc2ccc(OC)cc12` (some centres not stated): the Inhibition came out at 100% in test [1], 99% in test [2] and 11% in test [3].
In the case of `CC[C@H]1CN2CC[C@H]1C[C@H]2[C@H](O)c1cc(-c2ccc(SC)cc2)nc2ccc(OC)cc12.Cl`, the results for the Inhibition in test [1], in test [2] and in test [3] were 98%, 99% and 9%, respectively.
For the compound `Oc1ccc(CN2CCN(CCOC(c3ccccc3)c3ccccc3)CC2)cc1Cl`, the Inhibition is 98% in test [1], 77% in test [2] and 7% in test [3].
In the case of `C=Cc1cc(OC)c2c(c1)c(=O)oc1c2cc(OC)c2c(O)ccc([C@H]3O[C@H]([C@H](C)O)[C@H](O)[C@H]3O)c21`, the values for the Inhibition in test [1], in test [2] and in test [3] were 95%, 41% and 33%, respectively.
For `CC[C@H]1CN2CC[C@H]1C[C@@H]2[C@@H](OC(=O)c1ccc(Cl)cc1)c1ccnc2ccc(OC)cc12`, in that order: 89%, 0% and 0%.
`CC[C@H]1CN2CC[C@H]1C[C@H]2[C@H](O)c1cc(-c2ccc(Cl)c(Cl)c2)nc2ccc(OC)cc12.Cl`: the results for the Inhibition in test [1], in test [2] and in test [3] were 98%, 99% and 17%, respectively.
For `CC(=O)Nc1ccc2[nH]cc(C3CCN(CC4CCN(C(=O)/C=C/c5ccc(Cl)c(Cl)c5)CC4)CC3)c2c1`, in that order: 96%, 41% and 10%.
Regarding `COc1ccc(CN(C2CC2)C(C)C(=O)c2[nH]c(C)c(C(C)=O)c2C)cc1` (configuration not stated), the Inhibition in test [1] is reported as 98%; in test [2], 64%; in test [3], 40%.
Consider `N#Cc1ccc(N(CC(=O)NCCc2ccccc2)CC2CC2)c2ccccc12.O=C(O)C(F)(F)F`, for which the values for the Inhibition in test [1], in test [2] and in test [3] were 99%, 48% and 0%, respectively.
For the compound `CC(C)(C)c1cc(/C=C/C(=O)NC2CCC(CN3CCC(c4c[nH]c5ccccc45)CC3)CC2)cc(C(C)(C)C)c1O` (configuration not stated), the Inhibition was 100% in test [1]; 100% in test [2]; 98% and 99% in test [3].
Regarding `CC[C@H]1CN2CC[C@@H]1C[C@H]2[C@H](O)c1cc(N2CCC(O)(c3ccc(Cl)cc3)CC2)nc2ccc(OC)cc12`, the values for the Inhibition in test [1], in test [2] and in test [3] were 100%, 98% and 21%, respectively.
With `Cc1ccc2c(C3=CCN(CCCCC4(C)C(=O)Nc5c(F)cccc54)CC3)c(C)[nH]c2c1` (configuration not stated), the values for the Inhibition in test [1], in test [2] and in test [3] were 95%, 89% and 5%, respectively.
With `COCCNCc1ccc(-c2ccc(CN(C(=O)Nc3ccccc3)C3CCN(Cc4ccccc4)CC3)cc2)cc1.O=C(O)C(F)(F)F`, the Inhibition turned out to be 98% in test [1], 39% in test [2] and 16% in test [3].
For `CC(C)CNCc1ccc(-c2cccc(CN(C(=O)NC3CCCCC3)C3CCN(Cc4ccccc4)CC3)c2)cc1.O=C(O)C(F)(F)F`, in that order: 98%, 88% and 20%.
For `COc1ccc2nc(-c3ccc(F)cc3)cc([C@@H](O)[C@@H]3C[C@@H]4CCN3CC4C=NO)c2c1` (some centres not stated), the Inhibition in test [1] stood at 100%; in test [2] it was 94%; in test [3] it was 14%.
